Test results: the supplement of paper PMC7411054
Where a name gives a salt, the structure may show the parent alone.

Tests used:
Experiment in all cases: phenotypically active (imaging signature differs from DMSO and reproducible) at any of 0.3-9 uM (binary (1 = active, 0 = inactive)); higher = active
Conditions in all cases: treatment time: 24 h
A549-ACTB-RAB5A = tested on: A549-ACTB-RAB5A
In short: (§1)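 Fifteen reporter lines derived from A549, HepG2 and WPMY1 cells by gene editing, carrying BFP for segmentation plus GFP and RFP/FusionRed markers, were exposed to 0.3, 1, 3 or 9 µM for 24 h in four wells each and imaged live. Live-cell features from each well were normalised to solvent control wells. A well set counted as deviating when ≥3 of 4 wells lay beyond the 95th percentile of control Euclidean distances, and as reproducible when the median replicate Pearson correlation exceeded the 95th percentile of non-replicates. Phenotypic activity was assigned only when both criteria were met.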

A549-CANX-COX4 = tested on: A549-CANX-COX4
In short: as §1

A549-GM130-SQSTM1 = tested on: A549-GM130-SQSTM1
In short: as §1

A549-TP53BP1-CLTA = tested on: A549-TP53BP1-CLTA
In short: as §1

A549-TUBA1B-RELA = tested on: A549-TUBA1B-RELA
In short: as §1

HepG2-ACTB-RAB5A = tested on: HepG2-ACTB-RAB5A
In short: as §1

HepG2-CANX-COX4 = tested on: HepG2-CANX-COX4
In short: as §1

HepG2-GM130-SQSTM1 = tested on: HepG2-GM130-SQSTM1
In short: as §1

HepG2-TP53BP1-CLTA = tested on: HepG2-TP53BP1-CLTA
In short: as §1

HepG2-TUBA1B-RELA = tested on: HepG2-TUBA1B-RELA
In short: as §1

WPMY1-ACTB-RAB5A = tested on: WPMY1-ACTB-RAB5A
In short: as §1

WPMY1-CANX-COX4 = tested on: WPMY1-CANX-COX4
In short: as §1

WPMY1-GM130-SQSTM1 = tested on: WPMY1-GM130-SQSTM1
In short: as §1

WPMY1-TP53BP1-CLTA = tested on: WPMY1-TP53BP1-CLTA
In short: as §1

WPMY1-TUBA1B-RELA = tested on: WPMY1-TUBA1B-RELA
In short: as §1

Measured: phenotypically active

CCN1C(C)(C)CC(Oc2ccc(C(=O)Nc3ccc(NC(=O)Nc4cc(C(C)(C)C)on4)cc3)nc2)CC1(C)C
inactive: A549-ACTB-RAB5A 0 | A549-CANX-COX4 0 | A549-GM130-SQSTM1 0 | A549-TP53BP1-CLTA 0 | A549-TUBA1B-RELA 0 | HepG2-ACTB-RAB5A 0 | HepG2-CANX-COX4 0 | HepG2-GM130-SQSTM1 0 | HepG2-TP53BP1-CLTA 0 | HepG2-TUBA1B-RELA 0 | WPMY1-ACTB-RAB5A 0 | WPMY1-CANX-COX4 0 | WPMY1-GM130-SQSTM1 0 | WPMY1-TP53BP1-CLTA 0 | WPMY1-TUBA1B-RELA 0

NNCCc1ccccc1 [phenelzine]
inactive: A549-ACTB-RAB5A 0 | A549-CANX-COX4 0 | A549-GM130-SQSTM1 0 | A549-TP53BP1-CLTA 0 | A549-TUBA1B-RELA 0 | HepG2-ACTB-RAB5A 0 | HepG2-CANX-COX4 0 | HepG2-GM130-SQSTM1 0 | HepG2-TP53BP1-CLTA 0 | HepG2-TUBA1B-RELA 0 | WPMY1-ACTB-RAB5A 0 | WPMY1-CANX-COX4 0 | WPMY1-GM130-SQSTM1 0 | WPMY1-TP53BP1-CLTA 0 | WPMY1-TUBA1B-RELA 0

Cn1cccc1/C=C1\C(=O)NC(=O)c2ccccc21
inactive: A549-ACTB-RAB5A 0 | A549-CANX-COX4 0 | A549-GM130-SQSTM1 0 | A549-TP53BP1-CLTA 0 | A549-TUBA1B-RELA 0 | HepG2-ACTB-RAB5A 0 | HepG2-CANX-COX4 0 | HepG2-GM130-SQSTM1 0 | HepG2-TP53BP1-CLTA 0 | HepG2-TUBA1B-RELA 0 | WPMY1-ACTB-RAB5A 0 | WPMY1-CANX-COX4 0 | WPMY1-GM130-SQSTM1 0 | WPMY1-TP53BP1-CLTA 0 | WPMY1-TUBA1B-RELA 0

COc1cc2c(cc1OC)C(=O)C(CC1CCN(Cc3ccccc3)CC1)C2 (stereo not given) [donepezil]
inactive: A549-ACTB-RAB5A 0 | A549-CANX-COX4 0 | A549-GM130-SQSTM1 0 | A549-TP53BP1-CLTA 0 | A549-TUBA1B-RELA 0 | HepG2-ACTB-RAB5A 0 | HepG2-CANX-COX4 0 | HepG2-GM130-SQSTM1 0 | HepG2-TP53BP1-CLTA 0 | HepG2-TUBA1B-RELA 0 | WPMY1-ACTB-RAB5A 0 | WPMY1-CANX-COX4 0 | WPMY1-GM130-SQSTM1 0 | WPMY1-TP53BP1-CLTA 0 | WPMY1-TUBA1B-RELA 0

OC[C@H]1NC[C@@H](O)[C@@H](O)[C@@H]1O [1-Deoxymannojirimycin hydrochloride]
inactive: A549-ACTB-RAB5A 0 | A549-CANX-COX4 0 | A549-GM130-SQSTM1 0 | A549-TP53BP1-CLTA 0 | A549-TUBA1B-RELA 0 | HepG2-ACTB-RAB5A 0 | HepG2-CANX-COX4 0 | HepG2-GM130-SQSTM1 0 | HepG2-TP53BP1-CLTA 0 | HepG2-TUBA1B-RELA 0 | WPMY1-ACTB-RAB5A 0 | WPMY1-CANX-COX4 0 | WPMY1-GM130-SQSTM1 0 | WPMY1-TP53BP1-CLTA 0 | WPMY1-TUBA1B-RELA 0

Cc1ccc(N(CC2=NCCN2)c2cccc(O)c2)cc1 [phentolamine]
inactive: A549-ACTB-RAB5A 0 | A549-CANX-COX4 0 | A549-GM130-SQSTM1 0 | A549-TP53BP1-CLTA 0 | A549-TUBA1B-RELA 0 | HepG2-ACTB-RAB5A 0 | HepG2-CANX-COX4 0 | HepG2-GM130-SQSTM1 0 | HepG2-TP53BP1-CLTA 0 | HepG2-TUBA1B-RELA 0 | WPMY1-ACTB-RAB5A 0 | WPMY1-CANX-COX4 0 | WPMY1-GM130-SQSTM1 0 | WPMY1-TP53BP1-CLTA 0 | WPMY1-TUBA1B-RELA 0

Cc1cc(/N=N/c2cc(S(=O)(=O)O)c(C)cc2C)c(N)cc1O [Ischemin sodium salt]
inactive: A549-ACTB-RAB5A 0 | A549-CANX-COX4 0 | A549-GM130-SQSTM1 0 | A549-TP53BP1-CLTA 0 | A549-TUBA1B-RELA 0 | HepG2-ACTB-RAB5A 0 | HepG2-CANX-COX4 0 | HepG2-GM130-SQSTM1 0 | HepG2-TP53BP1-CLTA 0 | HepG2-TUBA1B-RELA 0 | WPMY1-ACTB-RAB5A 0 | WPMY1-CANX-COX4 0 | WPMY1-GM130-SQSTM1 0 | WPMY1-TP53BP1-CLTA 0 | WPMY1-TUBA1B-RELA 0

NC(=O)N1c2ccccc2C=Cc2ccccc21 [carbamazepine]
inactive: A549-ACTB-RAB5A 0 | A549-CANX-COX4 0 | A549-GM130-SQSTM1 0 | A549-TP53BP1-CLTA 0 | A549-TUBA1B-RELA 0 | HepG2-ACTB-RAB5A 0 | HepG2-CANX-COX4 0 | HepG2-GM130-SQSTM1 0 | HepG2-TP53BP1-CLTA 0 | HepG2-TUBA1B-RELA 0 | WPMY1-ACTB-RAB5A 0 | WPMY1-CANX-COX4 0 | WPMY1-GM130-SQSTM1 0 | WPMY1-TP53BP1-CLTA 0 | WPMY1-TUBA1B-RELA 0

C[C@H](Cc1cc2c(c(C(N)=O)c1)N(CCCO)CC2)NCCOc1ccccc1OCC(F)(F)F [silodosin]
inactive: A549-ACTB-RAB5A 0 | A549-CANX-COX4 0 | A549-GM130-SQSTM1 0 | A549-TP53BP1-CLTA 0 | A549-TUBA1B-RELA 0 | HepG2-ACTB-RAB5A 0 | HepG2-CANX-COX4 0 | HepG2-GM130-SQSTM1 0 | HepG2-TP53BP1-CLTA 0 | HepG2-TUBA1B-RELA 0 | WPMY1-ACTB-RAB5A 0 | WPMY1-CANX-COX4 0 | WPMY1-GM130-SQSTM1 0 | WPMY1-TP53BP1-CLTA 0 | WPMY1-TUBA1B-RELA 0

CN(C(=O)CCCOc1ccc2[nH]c(=O)ccc2c1)C1CCCCC1 [Cilostamide]
inactive: A549-ACTB-RAB5A 0 | A549-CANX-COX4 0 | A549-GM130-SQSTM1 0 | A549-TP53BP1-CLTA 0 | A549-TUBA1B-RELA 0 | HepG2-ACTB-RAB5A 0 | HepG2-CANX-COX4 0 | HepG2-GM130-SQSTM1 0 | HepG2-TP53BP1-CLTA 0 | HepG2-TUBA1B-RELA 0 | WPMY1-ACTB-RAB5A 0 | WPMY1-CANX-COX4 0 | WPMY1-GM130-SQSTM1 0 | WPMY1-TP53BP1-CLTA 0 | WPMY1-TUBA1B-RELA 0

COCCOC(=O)C1=C(C)NC(C)=C(C(=O)OC(C)C)C1c1cccc([N+](=O)[O-])c1 (stereo not given) [nimodipine]
inactive: A549-ACTB-RAB5A 0 | A549-CANX-COX4 0 | A549-GM130-SQSTM1 0 | A549-TP53BP1-CLTA 0 | A549-TUBA1B-RELA 0 | HepG2-ACTB-RAB5A 0 | HepG2-CANX-COX4 0 | HepG2-GM130-SQSTM1 0 | HepG2-TP53BP1-CLTA 0 | HepG2-TUBA1B-RELA 0 | WPMY1-ACTB-RAB5A 0 | WPMY1-CANX-COX4 0 | WPMY1-GM130-SQSTM1 0 | WPMY1-TP53BP1-CLTA 0 | WPMY1-TUBA1B-RELA 0

COc1cc2c3cc1Oc1cc(ccc1O)C[C@@H]1c4c(cc(OC)c(O)c4Oc4ccc(cc4)C[C@@H]3N(C)CC2)CC[N+]1(C)C [(+)-Tubocurarine chloride]
inactive: A549-ACTB-RAB5A 0 | A549-CANX-COX4 0 | A549-GM130-SQSTM1 0 | A549-TP53BP1-CLTA 0 | A549-TUBA1B-RELA 0 | HepG2-ACTB-RAB5A 0 | HepG2-CANX-COX4 0 | HepG2-GM130-SQSTM1 0 | HepG2-TP53BP1-CLTA 0 | HepG2-TUBA1B-RELA 0 | WPMY1-ACTB-RAB5A 0 | WPMY1-CANX-COX4 0 | WPMY1-GM130-SQSTM1 0 | WPMY1-TP53BP1-CLTA 0 | WPMY1-TUBA1B-RELA 0
